Assay outcomes deposited in PubChem by National Center for Advancing Translational Sciences (NCATS).
TDP1 cell CPT = growth inhibition of DT40 Tdp1-/-;hTDP1 cells with camptothecin (screen for TDP1 inhibitors) | Potency, µM (series often up to 46.2 µM), for inactives: top-dose activity change, negative = growth inhibition, hits mostly inhibitors | chicken DT40 Tdp1-/-;hTDP1 cells + 20 nM CPT, ATP luminescence, 48 h | 420,000 tested, 12% active; note: potency is the fitted concentration of half-maximal effect; nearly all actives have a fitted effect of over 55% in size
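Chicken DT40 Tdp1-/- cells stably complemented with human TDP1 were seeded at 400 cells/well in medium containing 20 nM camptothecin, exposed to pin-transferred compounds, and grown at 37 °C for at least 48 hr. Viability was read as ATP luminescence.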
VP16 counter = Gal4-VP16 reporter inhibition counter-screen; Drosophila S2 Gal4-VP16 UAS-luciferase, luminescence, 20 h; 310,000 tested, 3.5% active; Potency, µM (doses to about 53.6 µM), without a hit: at the top dose activity, negative = inhibition, most hits filed as inhibitors;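 note: Gal4-VP16 expression switched on by copper sulfate through the metallothionein promoter; potency is the fitted concentration of half-maximal effect; nearly all actives have a fitted effect of over 50% in size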
RORg inh = inhibitors of mouse ROR gamma transcriptional activity; Drosophila S2 Gal4-RORgamma UAS-luciferase reporter, 20 h; Potency, µM (titrated, usually from 53.6 µM), for the others: top-dose activity change, negative = inhibition, actives largely listed as inhibitors; 310,000 tested, 5.4% active; P51450; note: potency is the fitted concentration of half-maximal effect; nearly all actives have a fitted effect of over 60% in size
Target sequence (P51450 whole entry, looked up, the tested form may be a part): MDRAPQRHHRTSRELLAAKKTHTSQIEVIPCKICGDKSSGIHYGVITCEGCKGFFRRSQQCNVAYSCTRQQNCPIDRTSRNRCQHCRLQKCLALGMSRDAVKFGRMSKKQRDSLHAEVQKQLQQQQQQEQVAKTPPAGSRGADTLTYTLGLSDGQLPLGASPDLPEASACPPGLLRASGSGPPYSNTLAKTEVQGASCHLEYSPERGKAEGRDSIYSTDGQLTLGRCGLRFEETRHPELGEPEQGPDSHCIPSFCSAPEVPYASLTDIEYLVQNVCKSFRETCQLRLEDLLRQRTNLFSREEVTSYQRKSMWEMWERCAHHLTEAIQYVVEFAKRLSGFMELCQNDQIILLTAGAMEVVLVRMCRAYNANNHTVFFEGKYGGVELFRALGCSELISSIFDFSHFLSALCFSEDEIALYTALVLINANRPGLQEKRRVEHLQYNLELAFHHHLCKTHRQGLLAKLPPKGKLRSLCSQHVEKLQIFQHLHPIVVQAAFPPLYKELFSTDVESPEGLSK
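Schneider cells (Drosophila), stable Gal4 DBD–ROR gamma + UAS-luc; 1 hr cmpd preincubation; Cu2+ induction 700 uM final; 20 hr ambient; luminescence.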
DT40 TDP1 no CPT = qHTS for Inhibitors of human tyrosyl-DNA phosphodiesterase 1 (TDP1): qHTS in cells in absence of CPT; 420,000 tested, 15% active; DT40 Tdp1-/- hTDP1 cells, no CPT, ATP luminescence, 48 h; Potency, µM (top dose mostly 46.2 µM), for inactives: top-dose activity change, negative = growth inhibition, hits mostly inhibitors; note: potency is the fitted concentration of half-maximal effect; nearly all actives have a fitted effect of over 55% in size
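Stably hTDP1-transfected Tdp1-null chicken DT40 cells were treated with library compounds minus camptothecin and grown for at least 48 hr at 37 °C, after which cellular ATP was quantified by luminescence.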
IL1B secr inh = inflammasome signaling inhibition, IL-1 beta readout | THP-1 LPS/ATP IL-1B secretion, AlphaLISA, 16 h; stronger effect = lower value | activity change, % at 57.5 µM | 360,000 tested, 4.7% active | AID 743279; in the data active = activity change below about -50%; inconclusive = mostly about -30% to -49%
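THP-1 cells pretreated 1 hr with compounds (up to 57.5 uM final), then stimulated with LPS (250 ng/mL final) plus ATP (1.25 mM final); secreted IL-1B measured by AlphaLISA after 16 hr, decreased signal indicating inhibition.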
ELG1 repair inh = inhibitors of ELG1-dependent DNA repair in HEK293T cells. 330,000 tested, 2.3% active. Potency, µM (top dose mostly 46.1 µM), for the others: top-dose activity change, negative = inhibition, usual class: inhibitors. HEK293T ELG1-luciferase reporter, luminescence, 16 h; DNA damage induced by 5-fluorouridine; note: potency is the fitted concentration of half-maximal effect; nearly all actives have a fitted effect of over 55% in size
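5-Fluorouridine DNA damage + compound/DMSO, 2,000 cells/well, 16 h, 37 °C/5% CO2. ONE-Glo, 30 min RT, luminescence. Readout = decrease in reporter signal.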
The depositor's hits bear a star; u = inconclusive; x = not tested or not shown. A selection: hits, their analogues and other compounds. The true share with any hit is near 21%. Unless noted, calls come from the whole dose curve; as a rule, active = well fitted curve in the direction sought with a large enough effect; inconclusive = small, poorly fitted or top-dose-only effect, or another doubt; inactive = no such curve, though single readings can be large; an effect the other way counts as inactive or inconclusive. % is set by controls: 0 for no effect and ±100 for the full control effect.

SMILES	TDP1 cell CPT	VP16 counter	RORg inh	DT40 TDP1 no CPT	IL1B secr inh	ELG1 repair inh
CN1Cc2c(N3CCOCC3)nc3sc(C(=O)c4ccc(Br)cc4)c(N)c3c2CC1(C)C	4.1µM*	u	11µM*	5.2µM*	x	u
CC1CC(C)CN(S(=O)(=O)CC23CCC(CC2=O)C3(C)C)C1 (stereo not drawn)	-1%	7%	-12%	-18%	-2	23%
CCN(CC)C(=O)C(=O)c1cn(CCOc2ccccc2)c2ccccc12	u	-3%	42%	-1%	27	-17%
CCOC(=O)Nc1ccc2c(c1)Nc1ccccc1S2	23µM*	-13%	31%	21µM*	-66*	u
CN(C1=C(NC(=O)c2ccccc2)C(=O)c2ccccc2C1=O)C1CCS(=O)(=O)C1 (stereo not drawn)	2.6µM*	7.1µM*	14µM*	2.6µM*	u	9.2µM*
CS(=O)(=O)c1ccc(-c2nc(-c3ccc(F)cc3)c(-c3ccncc3)[nH]2)cc1	u	x	x	27µM*	x	x
COCc1c(C(=O)N2CCN(Cc3c(F)cccc3Cl)CC2)oc2ccccc12	u	5%	43%	21µM*	-29	-18%
Cc1ccc(-c2nc3cc(C)c(Br)c(C)n3c2CC2CCCCC2)cc1	u	x	x	13µM*	0	x
O=C(COC(=O)c1cc(Br)ccc1O)Nc1cc(S(=O)(=O)N2CCCC2)ccc1Cl	-4%	-5%	-2%	-2%	17	-7%
CCN(CC)C1CCN(C(=O)c2cc(COc3cccc4cccnc34)on2)C1 (stereo not drawn)	-11%	-9%	-5%	20%	-2	u
COCCNC(=O)C(=O)Nc1ccc(Cl)cc1C	-4%	2%	13%	-19%	-22	u
Cc1nc(-c2ccc(F)cc2)c(CC(=O)N(C)CC(=O)Nc2ccc(Cl)c(C(F)(F)F)c2)s1	u	x	x	u	-20	x
CC(=O)c1ccc(N2CCC(c3cc(-c4ccc(Cl)cc4Cl)n[nH]3)CC2)c([N+](=O)[O-])c1	4.1µM*	u	u	6.5µM*	-55*	u
CC1CCCN(S(=O)(=O)c2ccc(C(=O)Nc3nnc(-c4ccccn4)o3)cc2)C1 (stereo not drawn)	u	-2%	1.8µM*	21µM*	14	u
COc1ccc(C)cc1NC(=O)N1CCN(c2cc(-c3noc(C)n3)ccc2C)CC1	u	x	x	23µM*	x	x
O=C(NNC1=NS(=O)(=O)c2ccccc21)c1ccc([N+](=O)[O-])cc1	3%	u	13µM*	-27%	14	-4%
Cc1nc2ccccc2n1CC(=O)NC(C)C1CC2CCC1C2 (stereo not drawn)	1.5µM*	u	u	0.92µM*	0	5.2µM*
Cn1cccc1/C=N/NC(=O)c1cc2ccccc2cc1O	-27%	2µM*	1.4µM*	21µM*	74	u
COc1ccc(S(N)(=O)=O)cc1C(=O)NNC(=O)c1cccc(S(=O)(=O)N2CCOCC2)c1	u	x	x	u	1	x
O=C(Nc1csc([N+](=O)[O-])c1)Nc1c(Cl)cccc1Cl	u	-3%	-7%	16µM*	-10	-6%
O=C(Nc1ccccc1)C(Cl)C(=O)c1ccccc1 (stereo not drawn)	6.5µM*	u	u	8.2µM*	u	u
O=C(Nc1ccc(S(=O)(=O)N2CCOCC2)cc1)c1ccc(Cl)s1	23µM*	-13%	u	u	-21	u
O=C(c1ccc(F)cc1)C1CCN(C(=O)c2ccccc2)CC1	-1%	0%	10%	u	u	1%
CO[C@H]1C[C@H](O[C@@H]2/C(C)=C/C[C@@H]3C[C@@H](C[C@]4(CC[C@H](C)[C@@H](C5CCCCC5)O4)O3)OC(=O)[C@@H]3C=C(C)/C(=N/O)[C@H]4OC/C(=C\C=C\[C@@H]2C)[C@]43O)O[C@@H](C)[C@@H]1O	-17%	x	x	-9%	x	x
O=C(COC(=O)C1CCCN1C(=O)C12CC3CC(CC(C3)C1)C2)c1ccc(Br)cc1 (stereo not drawn)	u	-20%	2%	u	-11	-1%
SMILES	TDP1 cell CPT	VP16 counter	RORg inh	DT40 TDP1 no CPT	IL1B secr inh	ELG1 repair inh
CCCc1n(CC(O)COCc2ccccc2)c2ccccc2[n+]1C (stereo not drawn)	23µM*	1%	3%	23µM*	9	-1%
CC(=O)c1ccc(NC(=O)CSc2ccc3nnc(CCNS(=O)(=O)c4ccc(C)cc4)n3n2)cc1	-28%	x	x	u	x	x
CCCCn1c(C2CC(=O)N(c3ccc(OCC)cc3)C2)nc2ccccc21 (stereo not drawn)	21µM*	x	x	u	x	x
COc1ccc(C(=O)CN2CCN(CCN3C(=O)c4cccc5cccc(c45)C3=O)CC2)cc1	u	x	x	21µM*	-20	x
CCOC(=O)C1CCN(S(=O)(=O)c2ccc3c(c2)CC(C)N3C(=O)C2CCC2)CC1 (stereo not drawn)	-25%	-5%	32%	u	21	u
O=C(Nc1nccs1)c1cccc2ccccc12	-7%	-25%	u	0%	34	14%
O=S(=O)(Nc1nc2ccccc2nc1Cl)c1ccc(Br)cc1	u	-12%	-7%	u	-2	-14%
COc1ccc(CC(=O)N/N=C/c2c(C)n(C)c3ccccc23)cc1OC	9.2µM*	-6%	-17%	9.2µM*	33	u
O=C(O)CCC(=O)OCCCc1cc2ccccc2c(=O)o1	-14%	x	x	-6%	36	u
O=C(Nc1nnc(-c2ccco2)o1)c1ccc(S(=O)(=O)N2CCCC2)cc1	u	-6%	30%	u	50	u
O=C(/C=C/c1ccc(OC(F)F)cc1)Nc1cccc(S(=O)(=O)NC2=NCCCCC2)c1	u	u	u	u	-81*	u
COc1ccc(NC(=O)Nc2ccc3c(c2)C(=O)N([C@@H](C)CO)C[C@@H](C)[C@@H](CN(C)CC2CCCCC2)O3)cc1	u	x	x	23µM*	-2	u
C/C(Cn1nnc([N+](=O)[O-])n1)=N\NC(=O)c1ccccc1Cl	23µM*	u	u	u	63	7%
Oc1c(C(Nc2ccccn2)c2ccccn2)ccc2cccnc12 (stereo not drawn)	0.82µM*	2.2µM*	1.1µM*	0.82µM*	93	u
CCOc1cc(N(CC)CC)ccc1/C=C(/C#N)c1nc2ccccc2[nH]1	16µM*	3%	-7%	10µM*	u	u
Cc1cc(Cl)ccc1OCC(=O)N(Cc1sccc1C)C1CCS(=O)(=O)C1 (stereo not drawn)	23µM*	x	x	18µM*	x	x
C[C@H](CO)N1C[C@H](C)[C@H](CN(C)Cc2ccncc2)Oc2cc(-c3ccccc3F)ccc2S1(=O)=O	15µM*	x	x	23µM*	-29	x
Cc1cccc(Nc2nnc(SCC(=O)Nc3ccccc3[N+](=O)[O-])s2)c1C	u	-15%	18µM*	u	1	u
O=C(COc1ccc(Cl)cc1Cl)N1CCNC1=O	-6%	x	x	-6%	-6	u
COc1ccc(C)cc1Nc1nc(C)nc2sc(C)cc12	u	-20%	-25%	21µM*	22	u
